This passage reports growth results from PubChem BioAssay (NCI).

Among the test systems are MOLT-4 leukemia; OVCAR-8 ovarian; OVCAR-4 ovarian; SK-OV-3 ovarian; IGROV1 ovarian; OVCAR-3 ovarian; HS 578T breast; NCI/ADR-RES ovarian; T-47D breast; BT-549 breast; MDA-MB-435 melanoma; SW-620 colon; MCF7 breast; HCT-116 colon; KM12 colon; OVCAR-5 ovarian; HCC-2998 colon; SR leukemia; RPMI-8226 leukemia.
Holding throughout (assay): NCI-60 one-dose screen, 48 h (100 = growth as untreated, 0 = no growth, -100 = all killed)
What all share (conditions): 10 µM unless noted

This is part of a sample that, as a whole, favours compounds with a hit. Of some 83,000 tested, about 20% had one in any assay.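 How to read the values: 0–100, growth inhibition (40 = 60% inhibited); 0, no net growth; -100 to 0, cell death (-40 = 40% of starting cells died; -100 = all dead).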 Values without a mark were called inactive. Activity calls are given as the source filed them. Rule for the calls: active = growth percent below 10; inactive = the rest.

For `CNC(=O)Oc1ccc(N(C)C)cc1C(C)C`, the growth in the assay on MOLT-4 leukemia was 75.3%; in the assay with OVCAR-8 ovarian, 105%; in the assay with OVCAR-4 ovarian it was 85.9%; with SK-OV-3 ovarian, 105%; in the assay on IGROV1 ovarian it was 109%; in the assay with OVCAR-3 ovarian, 97.7%. In addition, the growth is 94.8% in the assay on HS 578T breast; 107% in the assay on NCI/ADR-RES ovarian; 101% in the assay with T-47D breast; 73.6% with BT-549 breast; 91.7% in the assay on MDA-MB-435 melanoma; 116% with SW-620 colon. The growth is 91% in the assay on MCF7 breast, 95.9% in the assay on HCT-116 colon and 112% in the assay on KM12 colon.
Take `O=C(N/N=C/c1ccc(N(CCCl)CCCl)cc1)c1cccc2ccccc12`: the growth in the assay with MOLT-4 leukemia is 51.4%; in the assay with OVCAR-5 ovarian, 93%; in the assay on OVCAR-4 ovarian, 88.5%; in the assay on SK-OV-3 ovarian, 69.1%; with IGROV1 ovarian, 79.2%; in the assay with OVCAR-3 ovarian, 61.8%. In addition, the growth is 69.4% with HS 578T breast; 72.9% with NCI/ADR-RES ovarian; 73.3% in the assay with T-47D breast; 67.4% in the assay on BT-549 breast; 13.8% in the assay with MDA-MB-435 melanoma; 54.1% in the assay on SW-620 colon. Further, the growth in the assay on MCF7 breast is 35.4%; in the assay with HCT-116 colon, 48.1%; in the assay on HCC-2998 colon, 87.7%; in the assay on KM12 colon it was 67.4%.
On to `O=C1C(Cl)=C(N2CCOCC2)C(=O)c2ccccc21`, for which the growth in the assay with SR leukemia was -37.1% (active); in the assay on RPMI-8226 leukemia it was -3.69% (active); with OVCAR-8 ovarian, 68.2%; in the assay on OVCAR-5 ovarian it was 119%; in the assay on OVCAR-4 ovarian, 37.7%; in the assay on SK-OV-3 ovarian, 110%. In addition, the growth with IGROV1 ovarian was -47.2% (active); in the assay on OVCAR-3 ovarian, -58.3% (active); with HS 578T breast, 116%; with NCI/ADR-RES ovarian it was 90.9%; in the assay with T-47D breast it was -23% (active); in the assay with BT-549 breast it was 106%. The growth was 67% in the assay on MDA-MB-435 melanoma; -16.5% (active) in the assay on SW-620 colon; 93.4% in the assay on MCF7 breast; 108% with HCC-2998 colon; 102% in the assay on KM12 colon.
As for `COC(=O)[C@@H](C)C[C@H](Cc1ccccc1)NC(=O)c1csc([C@@H](C[C@H](C(C)C)N(C)C(=O)[C@H](C)NC(=O)[C@H]2CCCCN2C)OC(C)=O)n1`, the growth with SR leukemia was 15.8%; in the assay with RPMI-8226 leukemia, 15.7%; in the assay with OVCAR-8 ovarian, 26.4%; in the assay with OVCAR-5 ovarian it was 63.7%; with OVCAR-4 ovarian, 60.3%; in the assay with SK-OV-3 ovarian it was 47.2%. Moreover, the growth with IGROV1 ovarian was 47%; in the assay on OVCAR-3 ovarian it was -0.67% (active); in the assay with HS 578T breast, 6.45% (active); with NCI/ADR-RES ovarian, 87.6%; in the assay with T-47D breast, 41.9%; with BT-549 breast it was 47.6%. The growth was -33% (active) with MDA-MB-435 melanoma, 18.4% with SW-620 colon, 33.8% in the assay with HCC-2998 colon and 22.4% in the assay on KM12 colon.
As for `O=P1(NCCCl)OCCCN1CCCl` (centres undefined), the growth in the assay with SR leukemia was 91.2%; in the assay on RPMI-8226 leukemia, 105%; with OVCAR-8 ovarian, 114%; in the assay on OVCAR-5 ovarian, 106%; in the assay with OVCAR-4 ovarian, 112%; in the assay with SK-OV-3 ovarian it was 100%. For the same compound, the growth was 111% in the assay with IGROV1 ovarian; 107% with OVCAR-3 ovarian; 92.7% in the assay on HS 578T breast; 110% with NCI/ADR-RES ovarian; 105% in the assay on T-47D breast; 104% in the assay with BT-549 breast. Further, the growth was 107% with MDA-MB-435 melanoma; 98% in the assay on SW-620 colon; 101% with MCF7 breast; 107% with HCC-2998 colon; 103% in the assay on KM12 colon.
Regarding `C=CC[PH+](c1ccccc1)c1ccccc1.C=CC[PH+](c1ccccc1)c1ccccc1.[Cl][Pt][Cl]`, the growth in the assay on SR leukemia is 1.56% (active); in the assay with RPMI-8226 leukemia it was -12.1% (active); with OVCAR-8 ovarian, 20%; in the assay on OVCAR-5 ovarian, 96.1%; with OVCAR-4 ovarian, 39.7%; with SK-OV-3 ovarian, 99.1%. For the same compound, the growth in the assay on IGROV1 ovarian is -17.4% (active); in the assay on OVCAR-3 ovarian, -9.31% (active); in the assay on HS 578T breast, 55.8%; with NCI/ADR-RES ovarian, 97%; with T-47D breast, 0.0943% (active); in the assay on BT-549 breast, 78%. For the same compound, the growth with MDA-MB-435 melanoma was 64.9%; in the assay with SW-620 colon it was 2.38% (active); in the assay on MCF7 breast, 31.9%; in the assay with HCT-116 colon, 3.92% (active); in the assay with HCC-2998 colon, 94.9%; in the assay on KM12 colon, 77.8%.
`C[CH2][Sn]([Cl])([Cl])[CH2]C.Oc1ccccc1C=NCCN=Cc1ccccc1O`: the growth is 86.1% in the assay with MOLT-4 leukemia; 100% in the assay with OVCAR-8 ovarian; 104% with OVCAR-5 ovarian; 101% in the assay on SK-OV-3 ovarian; 98.9% in the assay on IGROV1 ovarian; 103% with OVCAR-3 ovarian. Moreover, the growth is 100% in the assay on HS 578T breast; 106% in the assay on NCI/ADR-RES ovarian; 90% in the assay with T-47D breast; 117% with BT-549 breast; 108% in the assay with MDA-MB-435 melanoma; 99.7% in the assay on SW-620 colon. The growth with MCF7 breast is 131%; with HCT-116 colon it was 112%; in the assay on KM12 colon, 106%.
On to `COC(=O)[C@]12CCC(C)(C)C[C@H]1[C@H]1C(=O)C[C@@H]3[C@@]4(C)C[C@@]5(CC(C)(C)[C@@H]4CC[C@@]3(C)[C@]1(C)CC2)OO[C@@](C)(C(F)(F)F)O5`, for which the growth with MOLT-4 leukemia was 93.6%; in the assay with OVCAR-8 ovarian it was 97.6%; in the assay with OVCAR-5 ovarian it was 94.1%; in the assay on OVCAR-4 ovarian, 81.1%; in the assay on SK-OV-3 ovarian, 103%; in the assay on IGROV1 ovarian, 97.8%. The growth was 106% with OVCAR-3 ovarian; 99.7% with HS 578T breast; 98.6% with NCI/ADR-RES ovarian; 81.4% with T-47D breast; 111% in the assay with BT-549 breast; 98.7% with MDA-MB-435 melanoma. Moreover, the growth is 103% with SW-620 colon; 82.2% in the assay with MCF7 breast; 88.7% with HCT-116 colon; 106% in the assay on HCC-2998 colon; 99.9% with KM12 colon.
Take `CC[C@@H]1[C@@H](C)O[C@@](O)([C@@H](C)[C@H](O)[C@H](C)[C@H]2OC(=O)/C=C/C=C/[C@H](C)[C@@H]([C@@H](C)[C@@H](O)[C@H](C)[C@@]3(O)C[C@@H](O[C@H]4C[C@@H](O)[C@H](O)C(C)O4)[C@H](CC)[C@@H](C)O3)OC(=O)/C=C/C=C/[C@@H]2C)C[C@H]1O[C@@H]1C[C@@H](O)[C@H](O)C(C)O1` (some centres undefined): the growth was -49.1% (active) in the assay on SR leukemia; -65.2% (active) with RPMI-8226 leukemia; -75.9% (active) in the assay with OVCAR-8 ovarian; -88.7% (active) with OVCAR-5 ovarian; -95.6% (active) in the assay on OVCAR-4 ovarian; -96.5% (active) in the assay on SK-OV-3 ovarian. For the same compound, the growth in the assay with IGROV1 ovarian is -71.4% (active); in the assay with OVCAR-3 ovarian, -98% (active); in the assay with HS 578T breast it was -51.5% (active); with NCI/ADR-RES ovarian, -64.3% (active); with T-47D breast, -63% (active); in the assay on BT-549 breast, -90.5% (active). In addition, the growth in the assay on MDA-MB-435 melanoma was -97% (active); in the assay on SW-620 colon, -85.3% (active); in the assay on MCF7 breast it was -69.2% (active); with HCT-116 colon, -81.2% (active); with HCC-2998 colon it was -74.7% (active); in the assay on KM12 colon it was -94.7% (active).
